According to the supplement of paper PMC12494721:
Structures can show the parent of a compound that is named as a salt.

Experiments:
Conditions in all cases: incubation time: 27 h, anaerobic, 37 °C;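 for the amine columns active = adjusted P below 0.05 in both replicates with a change the same way and a mean fold change under 0.8 or over 1.25; inactive = the rest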
[1] = tested on: Clostridium sporogenes DSM 1664; assay: growth (OD595) fold change vs plate DMSO controls (fold change (ratio)); higher = more growth
Method in brief: (§1)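 Each value is the mean of 2 biological replicates, and fold changes above 1.5 were set to NA. The underlying readings were taken at 595 nm from shaken anaerobic mGAM cultures in 96-well plates after 27 h at 37 °C. They were blank-subtracted, corrected for compound background using 20 µM compound solutions in water, and converted to OD with a calibration factor of 5. Growth is the fold change relative to the median of the plate DMSO controls.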

Escherichia coli IAI1 [2] = assay: as above
Method in brief: as §1

[3] = tested on: Klebsiella aerogenes DSM 30053; assay: as above
Method in brief: as §1

[4] = tested on: Ruminococcus gnavus DSM 108212; assay: as above
Method in brief: as §1

[5] = tested on: Klebsiella aerogenes DSM 30053; assay: fold change of Histamine concentration vs plate DMSO controls (fold change (ratio)); higher = more amine produced, active = hit call of the paper (significant change in both replicates, either direction)
Method in brief: (§2)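 Each value is the fold change relative to DMSO-only wells on the same plate. Four gut bacterial strains were grown anaerobically in mGAM at 37 °C for 27 h in 80 µL wells, starting at OD 0.1 before a 1:1 dilution, with compounds at 20 µM final (sweeteners 50 µM). Whole cultures were extracted with cold acetonitrile/methanol containing 0.1% formic acid, centrifuged, and amines were quantified by LC–triple-quadrupole MS (dynamic MRM) against external calibration curves with within-batch drift correction. Values are means of 2 biological replicates.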

[6] = tested on: Clostridium sporogenes DSM 1664; assay: fold change of Tryptamine concentration vs plate DMSO controls (fold change (ratio)); higher = more amine produced, active = hit call of the paper (significant change in both replicates, either direction)
Method in brief: as §2

[7] = tested on: Ruminococcus gnavus DSM 108212; assay: as above
Method in brief: as §2

Escherichia coli IAI1 [8] = assay: fold change of Putrescine concentration vs plate DMSO controls (fold change (ratio)); higher = more amine produced, active = hit call of the paper (significant change in both replicates, either direction)
Method in brief: as §2

[9] = tested on: Klebsiella aerogenes DSM 30053; assay: as above
Method in brief: as §2

Escherichia coli IAI1 [10] = assay: fold change of Cadaverine concentration vs plate DMSO controls (fold change (ratio)); higher = more amine produced, active = hit call of the paper (significant change in both replicates, either direction)
Method in brief: as §2

[11] = tested on: Klebsiella aerogenes DSM 30053; assay: as above
Method in brief: as §2

[12] = tested on: Ruminococcus gnavus DSM 108212; assay: fold change of 2-Phenylethylamine concentration vs plate DMSO controls (fold change (ratio)); higher = more amine produced, active = hit call of the paper (significant change in both replicates, either direction)
Method in brief: as §2

CC[C@H](C)[C@H](NC(=O)[C@H](Cc1ccc(O)cc1)NC(=O)[C@@H](NC(=O)[C@H](CCCN=C(N)N)NC(=O)[C@@H](N)CC(=O)O)C(C)C)C(=O)N[C@@H](Cc1cnc[nH]1)C(=O)N1CCC[C@H]1C(=O)N[C@@H](Cc1ccccc1)C(=O)O [Angiotensin II (Human) Trifluoroacetic acid salt] (20 µM)
growth [1]: 1.02 | growth (Escherichia coli IAI1 [2]): 1.03 | growth [3]: 0.987 | growth [4]: 0.979 | fold change of Histamine concentration [5]: 1.01 (inactive) | fold change of Tryptamine concentration [6]: 1.07 (inactive) | fold change of Tryptamine concentration [7]: 1.09 (inactive) | fold change of Putrescine concentration (Escherichia coli IAI1 [8]): 0.966 (inactive) | fold change of Putrescine concentration [9]: 0.983 (inactive) | fold change of Cadaverine concentration (Escherichia coli IAI1 [10]): 0.934 (inactive) | fold change of Cadaverine concentration [11]: 0.994 (inactive) | fold change of 2-Phenylethylamine concentration [12]: 1.14 (inactive)

Cn1cc(C(=O)[C@@H]2CCc3[nH]cnc3C2)c2ccccc21 [Ramosetron hydrochloride] (20 µM)
growth [1]: 0.928 | growth (Escherichia coli IAI1 [2]): 0.966 | growth [3]: 1 | growth [4]: 0.964 | fold change of Histamine concentration [5]: 0.964 (inactive) | fold change of Tryptamine concentration [6]: 1.02 (inactive) | fold change of Tryptamine concentration [7]: 1 (inactive) | fold change of Putrescine concentration (Escherichia coli IAI1 [8]): 0.969 (inactive) | fold change of Putrescine concentration [9]: 1.01 (inactive) | fold change of Cadaverine concentration (Escherichia coli IAI1 [10]): 1.11 (inactive) | fold change of Cadaverine concentration [11]: 0.997 (inactive) | fold change of 2-Phenylethylamine concentration [12]: 1.04 (inactive)

CCCN(CCC)CCc1cccc2c1CC(=O)N2 [Ropinirole hydrochloride] (20 µM)
growth [1]: 1.07 | growth (Escherichia coli IAI1 [2]): 0.95 | growth [3]: 0.961 | growth [4]: 1.02 | fold change of Histamine concentration [5]: 1.08 (inactive) | fold change of Tryptamine concentration [6]: 1 (inactive) | fold change of Tryptamine concentration [7]: 1 (inactive) | fold change of Putrescine concentration (Escherichia coli IAI1 [8]): 0.952 (inactive) | fold change of Putrescine concentration [9]: 1.02 (inactive) | fold change of Cadaverine concentration (Escherichia coli IAI1 [10]): 0.978 (inactive) | fold change of Cadaverine concentration [11]: 0.986 (inactive) | fold change of 2-Phenylethylamine concentration [12]: 1.02 (inactive)

CCn1cc(C(=O)O)c(=O)c2cc(F)c(N3CCNCC3)cc21 [Norfloxacin] (20 µM)
growth [1]: 0.0353 | growth (Escherichia coli IAI1 [2]): 0.0339 | growth [3]: 0.239 | growth [4]: 0.814 | fold change of Histamine concentration [5]: 0.0898 (active) | fold change of Tryptamine concentration [6]: 0.0308 (active) | fold change of Tryptamine concentration [7]: 0.863 (inactive) | fold change of Putrescine concentration (Escherichia coli IAI1 [8]): 0.612 (active) | fold change of Putrescine concentration [9]: 0.792 (active) | fold change of Cadaverine concentration (Escherichia coli IAI1 [10]): 0.161 (active) | fold change of Cadaverine concentration [11]: 0.963 (inactive) | fold change of 2-Phenylethylamine concentration [12]: 0.892 (inactive)

CO[C@H]1/C=C/O[C@@]2(C)Oc3c(C)c(O)c4c(O)c(c5c(nc6cc(C)ccn65)c4c3C2=O)NC(=O)/C(C)=C\C=C\[C@H](C)[C@H](O)[C@@H](C)[C@@H](O)[C@@H](C)[C@H](OC(C)=O)[C@@H]1C [Rifaximin] (20 µM)
growth [1]: 0.00823 | growth (Escherichia coli IAI1 [2]): 0.438 | growth [3]: 0.844 | growth [4]: 0.306 | fold change of Histamine concentration [5]: 1.15 (inactive) | fold change of Tryptamine concentration [6]: 0.0445 (active) | fold change of Tryptamine concentration [7]: 0.144 (active) | fold change of Putrescine concentration (Escherichia coli IAI1 [8]): 0.996 (inactive) | fold change of Putrescine concentration [9]: 0.651 (active) | fold change of Cadaverine concentration (Escherichia coli IAI1 [10]): 1.53 (active) | fold change of Cadaverine concentration [11]: 1.04 (inactive) | fold change of 2-Phenylethylamine concentration [12]: 0.149 (active)

CN(C)CCN(Cc1cccs1)c1ccccn1 [Methapyrilene hydrochloride] (20 µM)
growth [1]: 1.04 | growth (Escherichia coli IAI1 [2]): 1 | growth [3]: 1 | growth [4]: 1.2 | fold change of Histamine concentration [5]: 0.994 (inactive) | fold change of Tryptamine concentration [6]: 1.02 (inactive) | fold change of Tryptamine concentration [7]: 1.05 (inactive) | fold change of Putrescine concentration (Escherichia coli IAI1 [8]): 0.892 (inactive) | fold change of Putrescine concentration [9]: 0.993 (inactive) | fold change of Cadaverine concentration (Escherichia coli IAI1 [10]): 1.18 (inactive) | fold change of Cadaverine concentration [11]: 0.985 (inactive) | fold change of 2-Phenylethylamine concentration [12]: 1.08 (inactive)
